From the supplement of paper PMC13380429

Tested on: Vero E6 infected with SARS-CoV-2
Assay: inhibition of SARS-CoV-2 cytopathic effect; higher = more antiviral protection, active = above 15
Conditions: 48 h

Measured: inhibition of SARS-CoV-2 cytopathic effect

O=C(O)CCC(=O)c1ccc(-c2ccccc2)cc1 [fenbufen]
inactive: 1 nM -1.6% | 8.33 nM 2.58% | 100 nM -0.25% | 833.33 nM -2.57% | 10000 nM -2.49%

COc1ccccc1N1CCN(CCCNc2cc(=O)n(C)c(=O)n2C)CC1 [urapidil]
inactive: 1 nM 0.14% | 8.33 nM -1.36% | 100 nM -0.45% | 833.33 nM 2.04% | 10000 nM -0.1%

COC(=O)C1=C(C#N)NC(C)=C(C(=O)OC(C)C)C1c1cccc([N+](=O)[O-])c1 (stereo not given) [nilvadipine]
inactive: 1 nM -1.91% | 8.33 nM -2.45% | 100 nM 0.29% | 833.33 nM 5.15% | 10000 nM 3.78%

N=C(N)N/N=C/c1c(Cl)cccc1Cl [guanaben-acetate]
inactive: 1 nM -2.82% | 8.33 nM -0.46% | 100 nM -3.74% | 833.33 nM -2.55% | 10000 nM -1.82%

COc1cc(CCc2cc(NC(=O)c3ccc(N4CC(C)NC(C)C4)cc3)n[nH]2)cc(OC)c1 (stereo not given)
inactive: 1 nM -1.78% | 8.33 nM 1.81% | 100 nM 1.04% | 833.33 nM -1.56% | 10000 nM -1.21%

O=C(/C=C/c1ccc2ccccc2n1)c1ccncc1
inactive: 1 nM -4.3% | 8.33 nM -0.71% | 100 nM -2.06% | 833.33 nM -1.46% | 10000 nM -3.51%

NCCCC[C@H](NC(=O)[C@@H]1CCCN1C(=O)[C@@H]1CSSC[C@H](N)C(=O)N[C@@H](Cc2ccc(O)cc2)C(=O)N[C@@H](Cc2ccccc2)C(=O)N[C@@H](CCC(N)=O)C(=O)N[C@@H](CC(N)=O)C(=O)N1)C(=O)NCC(N)=O [lypressin]
inactive: 1 nM 0.07% | 8.33 nM 1.59% | 100 nM 3.33% | 833.33 nM 1.65% | 10000 nM 0.67%

CON [methoxyamine]
inactive: 1 nM 0.67% | 8.33 nM -2.53% | 100 nM -0.44% | 833.33 nM -3.19% | 10000 nM -0.96%

CC[C@]12CCCN3CCc4c(n(c5ccccc45)C(=O)C1)[C@@H]32 [vinburnine]
inactive: 1 nM -4.83% | 8.33 nM -3.72% | 100 nM -1.1% | 833.33 nM 0.35% | 10000 nM -0.52%

CCC[C@@H]1C[C@@H](C(=O)N[C@@H]([C@H]2O[C@H](SC)[C@H](O)[C@@H](O)[C@H]2O)[C@@H](C)O)N(C)C1 [lincomycin]
inactive: 1 nM 1.22% | 8.33 nM 2.66% | 100 nM -0.29% | 833.33 nM -1.24% | 10000 nM -1.36%

COc1ccc(CN2CCN(C(c3ccc(F)cc3)c3ccc(F)cc3)CC2)c(OC)c1OC [lomerizine]
inactive: 1 nM 1.2% | 8.33 nM -4.42% | 100 nM -2.46% | 833.33 nM -4.97% | 10000 nM -3.64%

C[C@H](CCC(=O)O)[C@H]1CC[C@H]2[C@@H]3CC[C@@H]4C[C@H](O)CC[C@]4(C)[C@H]3CC[C@]12C [lithocholic-acid]
inactive: 1 nM -0.57% | 8.33 nM 0.93% | 100 nM -0.13% | 833.33 nM 0.9% | 10000 nM -0.77%

CCCNS(=O)(=O)Nc1ncnc(OCCOc2ncc(Br)cn2)c1-c1ccc(Br)cc1 [macitentan]
inactive: 1 nM 0.7% | 8.33 nM -1.57% | 100 nM -0.9% | 833.33 nM 1.28% | 10000 nM 4.76%

CCCn1c(=O)c2nc(C34CC5CC(CC3C5)C4)[nH]c2n(CCC)c1=O
inactive: 1 nM 1.22% | 8.33 nM -0.55% | 100 nM 2.44% | 833.33 nM 2.31% | 10000 nM 1.25%

CN(C)CCOc1ccc(-c2nc(-c3ccncc3)c(-c3ccc4c(c3)CC/C4=N\O)[nH]2)cc1
inactive: 1 nM -0.13% | 8.33 nM -0.36% | 100 nM 2.34% | 833.33 nM -0.51% | 10000 nM 6.82%

CCOCc1nc2c(N)nc3ccccc3c2n1CC(C)(C)O [resiquimod]
inactive: 1 nM 2.06% | 8.33 nM 3.82% | 100 nM 1.55% | 833.33 nM 1.03% | 10000 nM -1.23%

CCN(CC)CCOC(=O)c1cc(Cl)c(N)cc1OC
inactive: 1 nM 3.29% | 8.33 nM 3.49% | 100 nM 1.89% | 833.33 nM -0.08% | 10000 nM -0.47%

C#Cc1cnc2nc(O)n(C(CC)CC)c2n1 [tirasemtiv]
inactive: 1 nM 1.57% | 8.33 nM -0.65% | 100 nM 1.78% | 833.33 nM 2.57% | 10000 nM -1.21%
